Results: PubChem BioAssay

Biological target: Dickkopf-related protein 1 (Homo sapiens) (UniProt O94907)
Assay: DKK1 binders on small-molecule microarrays, primary screen, biochemical, small-molecule microarray, 635 nm fluorescence scan (AID 1106);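 also: score merges emission near 667 nm with signal to noise over three replicate slides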
Details: DKK1 binding, higher = more signal

Sequence of Dickkopf-related protein 1 (Homo sapiens) (O94907 whole entry, looked up): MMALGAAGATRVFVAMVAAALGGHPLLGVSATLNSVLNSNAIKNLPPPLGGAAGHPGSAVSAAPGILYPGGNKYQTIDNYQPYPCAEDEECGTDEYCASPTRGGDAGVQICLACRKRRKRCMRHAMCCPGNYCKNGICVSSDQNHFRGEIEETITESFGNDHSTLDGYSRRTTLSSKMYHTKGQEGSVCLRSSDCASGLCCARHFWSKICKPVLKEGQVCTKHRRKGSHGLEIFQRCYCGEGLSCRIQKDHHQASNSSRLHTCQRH

Row | Structure (SMILES) | composite z-score
1 | C=CCC(OC(C)=O)[C@@H]1[C@@H](N(Cc2ccc(-c3ccccc3)cc2)C(=O)c2ccc(-c3ccccc3)cc2)c2cc(OCCCO)ccc2N1C(=O)c1ccc2ccccc2c1 (stereo not given in full) | 0.0004
2 | CCOC(=O)C[C@H]1[C@H](OC(=O)c2cc3ccccc3oc2=O)[C@@H](NC(=O)c2ccc3ccccc3n2)c2cc(OCCCO)ccc2N1C(=O)Cc1ccc(OC)cc1 | 0.707
3 | Cc1ccc(S[C@]2(C(=O)NCC(F)(F)F)CC(=O)N(Cc3cc(C(F)(F)F)cc(C(F)(F)F)c3)[C@@H]2c2ccc(CO)cc2)cc1 | -0.928
4 | COC(=O)[C@@]1(Cc2ccc(OC)cc2)[C@H]2c3cc(C(=O)N4CCCC4)n(CCc4c[nH]c5ccc(O)cc45)c3C[C@H]2CN1C(=O)c1ccccc1 | -0.32
5 | NC(=O)[C@@]1(Cc2ccccc2)COC(c2ccc(OCCCO)cc2)=N1 | -0.636
6 | COCCOC(=O)N1C(=O)[C@@]2(c3cc(C#CCCO)ccc31)[C@H](C(=O)Nc1nc3ccccc3s1)[C@H]1C(=O)O[C@H](c3ccccc3)[C@H](c3ccccc3)N1[C@@H]2c1ccc(O)cc1 | 0.957
7 | COc1ccc([Si](C)(C)[C@@H]2[C@@H](CCO)O[C@]3(C(=O)N(Cc4ccccc4)c4ccc(N5CCOC5=O)cc43)[C@H]2C)cc1 | 0.406
8 | C=C(/C(=C/C[C@H](OC(C)=O)c1ccc(CO)o1)c1cnc2ccccc2c1)C(C)C | 0.643
9 | COC(=O)[C@@]1(Cc2ccccc2)[C@H]2c3cc(C(=O)N4CCCC4)n(CCc4ccccn4)c3C[C@H]2CN1C(=O)c1ccccc1 | -0.37
10 | COCC(=C=CC[C@H](O)c1ccc(OCCO)cc1)CCO | 0.0604
11 | CCOC(=O)C1=C[C@@H](C(C)(C)C)N(S(=O)(=O)c2ccc(C)cc2)[C@H]1c1cccc2ccccc12 | -0.412
12 | C=CC[C@@]1(C(=O)NCCCOC)N=C(c2ccc(OCCCO)cc2)O[C@@H]1c1ccccc1 | -0.666
13 | [N-]=[N+]=Nc1ccccc1C[C@]1(C(=O)NCCN2CCOCC2)COC(c2ccc(OCCCO)cc2)=N1 | 0.234
14 | Cc1ccc(F)cc1S(=O)(=O)N[C@@H]1CCN(Cc2ccc(Br)cc2)C1 | 0.677
15 | OCCCC1=CC(c2ccc(CN3CCCC3)cc2)N(Cc2cc3c(cc2Br)OCO3)CC1 (stereo not given) | 1.14
16 | COC(=O)C1=CC(CCCO)=CC(c2ccc(CN3CCCC3)cc2)N(Cc2cccc(OC(F)(F)F)c2)C=C1C(=O)OC (stereo not given) | -0.271
17 | CC(CO)N1C(=O)[C@@H]2[C@H]3C(=O)OCC=C[C@H]3OC23C=CCN(Cn2nnc4ccccc42)C(=O)[C@@H]13 (stereo not given in full) | -0.586
18 | CC(C)NC(=O)[C@@]1(c2ccc([N+](=O)[O-])cc2)CC(=O)N(C2CCCCC2)[C@@H]1c1ccc(CO)cc1 | 0.214

Row | Structure (SMILES) | composite z-score
19 | O=C1CS(=O)(=O)C(c2cccc([N+](=O)[O-])c2)N1c1ccccc1 (stereo not given) | 0.625
20 | NC(=O)NCC#Cc1ccc2c(c1)[C@]1(C(=O)N2)[C@H](c2ccccc2OCCO)N2[C@H](c3ccccc3)[C@H](c3ccccc3)OC(=O)[C@H]2[C@@H]1C(=O)NC[C@H](O)c1ccccc1 | -0.548
21 | CCCC[C@@H](O)C1=C(COc2ccccc2)C[C@H]2C(=O)N(Cc3ccccc3)C(=O)[C@H]2[C@H]1CO | 0.638
22 | COC(=O)[C@@]1(Cc2ccc(F)cc2)[C@H]2c3cc(C(=O)N(C)C)n(Cc4ccc(OC(F)(F)F)cc4)c3C[C@H]2CN1C(=O)c1ccccc1 | 0.0583
23 | COCCOC(=O)N1C(=O)[C@@]2(c3cc(C#CC4=CCCCC4)ccc31)[C@H](c1ccccc1OCCO)N1[C@H](c3ccccc3)[C@H](c3ccccc3)OC(=O)[C@H]1[C@@H]2C(=O)N1CCN(c2ncccn2)CC1 | 0.489
24 | O=C1OCCC=C[C@H]2OC34C=CCN(c5ccc6ccccc6c5)C(=O)[C@H]3N(CCCO)C(=O)[C@@H]4C12 (stereo not given in full) | -1.8
25 | CCCC=C(CCC)[C@@H](NS(=O)(=O)CC12CCC(CC1=O)C2(C)C)c1ccc(C(=O)OC)cc1 (stereo not given in full) | 0.336
26 | CC(C)[Si](C#C[Si](C(C)C)(C(C)C)C(C)C)(O[C@H](c1ccccc1)c1cn(Cc2ccccc2)nn1)C(C)C | 0.405
27 | C[N+](C)(C)CCCC[C@@H]1NC(=O)[C@@H]2C[C@H](C(=O)NCCCCCCN)[C@H](c3cccc(OCCO)c3)N2C1=O | 0.695
28 | COC(=O)[C@@H]1N=C(c2ccc(OCCCO)cc2)O[C@@H]1C | 0.0375
29 | Cc1ccc(N2C(=O)c3ccccc3[C@@H](C(=O)NCCCN(C)C)[C@@H]2c2ccc(CO)cc2)nc1 | -0.06
30 | C#CCN(Cc1ccccc1Br)[C@H](/C=C/c1ccccc1)[C@@H](O)Cc1ccccc1 | -1.42
31 | COCCOC(=O)N1C(=O)[C@@]2(c3cc(C#CC4=CCCCC4)ccc31)[C@H](c1ccccc1OCCO)N1[C@H](c3ccccc3)[C@H](c3ccccc3)OC(=O)[C@H]1[C@@H]2C(=O)NC[C@H](O)c1ccccc1 | 0.752
32 | NCCCCCCNC(=O)[C@@H]1C[C@@H]2C(=O)N[C@@H](CCCCN)C(=O)N2[C@@H]1c1ccc(O)cc1 | 1.16
33 | C=CC[C@]1(C(=O)N2CCOCC2)COC(c2ccc(OCCCO)cc2)=N1 | 0.188
34 | COc1ccc(C(=O)Nc2ccc(CN3C(=O)[C@]4(O[C@H](CC(=O)N5Cc6ccccc6C[C@H]5CO)[C@@H]([Si](C)(C)c5ccc(OC)cc5)[C@@H]4C)c4ccccc43)cc2)cc1 | 0.786
35 | CCCNC(=O)[C@@H]1c2ccccc2C(=O)N(Cc2ccc(OC(F)(F)F)cc2)[C@H]1c1ccc(CO)cc1 | 0.0637
